The text below walks through data of PubChem BioAssay.

Results filed as inconclusive are left out. The source made the active and inactive calls.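 The calls were made as follows, unless noted: active = viability at or under a set limit in both replicates, limit being median viability minus 3 SD (cut at about 48% in these data, passing the limit was not always enough); inconclusive = at or under the limit in just one replicate; inactive = at or above the limit in both replicates.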

Broadly, the viability is a read-out of living cells in per cent, often relative to untreated cells. In general, inhibition refers to the relative decrease from the control value, in per cent.

A short description of assay [1]: reducers of endogenous Her2 protein level, primary screen, SKBR3 breast tumor cells, AlphaScreen, ATP viability (AID 461;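 active = Her2 level under about 52% in both replicate screens, with viability over 70% of control, limit read from the data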;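 as to Her2 level: lower value means less Her2 protein in the cells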;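 as to viability: percent of carrier control wells set as 100% viability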). Particulars: 18-24 h, measured here: SKBR3 viability, ATP luminescence, at 10 µM.
Assay [2] has as its target Receptor tyrosine-protein kinase erbB-2 (Homo sapiens) (UniProt P04626). The description is as above. Particulars: 18-24 h, at 10 µM, stronger effect = lower value.
Assay [3] is described as follows: SK-BR-3 cell growth inhibitors, pilot screen, 24 h, human (AID 572;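 active = viability at or below 10% of carrier control in both of two separate runs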;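 also: compound exposure lasted between 18 and 24 h rather than exactly 24 h; 100% = carrier-treated control wells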). As to conditions: SK-BR-3 viability, CellTiter-Glo luminescence, at 10 µM, stronger effect = lower value.
The nature of assay [4]: HUVEC growth inhibition – cell-based, human, primary screen (AID 575;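 active = viability at or below 30% in both replicate assays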;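 also: 100% = median of untreated cell wells with 0.1% DMSO on each plate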). Particulars: HUVEC proliferation, CellTiter-Glo luminescence, 72 h; at 10 µM; stronger effect = lower value. In general terms: Cellular ATP, detected with luciferase, serves as a proxy for viable cell number.
The nature of assay [5]: growth inhibitors of H69AR lung tumor, primary screen, human, duplicate replicates (AID 580).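 Also: 100% = mean luminescence of untreated wells and 0% = no signal.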 Particulars: H69AR lung tumor cells viability, ATP luminescence, 72 h; at 10 µM; stronger effect = lower value.
A short description of assay [6]: reversal of MRP1-mediated doxorubicin resistance, pilot screen, H69AR cells, doxorubicin co-treatment (AID 601;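 active = viability loss from added drug above about 55%, and viability with drug at most 40%, in both replicates, limit read from the data, passing the limit was not always enough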). Particulars: CellTiter-Glo, 72 h, at 10 µM; for differential viability (reversal): stronger effect = higher value.
A short description of assay [7]: 384-well plate pilot, post-Golgi transport modulator project, inhibition of yeast transport mutant growth (AID 636; in the data active = inhibition above about 31%). Particulars: absorbance 615 nm, about 18 h, stronger effect = higher value.
Assay [8] can be described thus: growth suppression of yeast trafficking mutant, preliminary HTS, modulators of trafficking downstream of Golgi apparatus project, 1536-format plate, OD 615 nm (AID 637; in the data active = inhibition above about 30%). Particulars: yeast transport mutant growth, absorbance 615 nm, 18 h; stronger effect = higher value.
A short description of assay [9]: OD615 S. cerevisiae growth inhibition, permissive medium, pilot counter-assay, permissive growth control for S. cerevisiae lifespan shortening project (AID 705;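 active = growth inhibition above 25% in both replicates, a cutoff set 3 SD above the mean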). Particulars: OD615, 24 h, at 10 µM, stronger effect = higher value.
Assay [10] in a line: Restrictive medium S. cerevisiae growth inhibition, OD615, pilot screen of yeast lifespan reduction project, restrictive growth control (AID 706;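 active = growth inhibition above a set limit, 3 SD over mean compound inhibition, in both replicates, cut at about 43% in these data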;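 also: modified DeaD lifespan yeast strain shifted to restrictive glucose medium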). As to conditions: OD615, 48 h, at 10 µM, stronger effect = higher value.
Assay [11] can be described thus: viability gain of MRP-1-high H69AR cells under doxorubicin, pilot screen, MRP-1 activator project, CellTiter-Glo, duplicate (AID 807;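 active = viability increase at or above a cutoff of the median across tested compounds plus 3 SD, cut at about 8.5% in these data, passing the limit was not always enough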;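 also: compound pretreatment 18-22 h then 72 h combined with doxorubicin; 0% = doxorubicin alone and 100% = vehicle without doxorubicin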). As to conditions: H69AR viability with doxorubicin, CellTiter-Glo luminescence; at 10 µM; stronger effect = higher value.
A short description of assay [12]: growth suppression of beta-catenin knockout HCT116, pilot screen, human colon tumor cells (AID 823;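 active = cell viability at or below a set limit in both duplicate runs, the limit being the all-compound median minus 4 SD, cut at about 23% in these data, passing the limit was not always enough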;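 also: 0% = wells killed by 20 µM Hyamine and 100% = untreated DMSO cell wells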). As to conditions: CellTiter-Glo, 60 h, at 10 µM, stronger effect = lower value.
Assay [13] is described as follows: growth suppression of PTEN-deleted HCT116, pilot screen, cell-based, HCT116 clonal line, CellTiter-Glo (AID 824;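 active = viability at or below 27.92% in each of two runs, the all-compound median minus 4 SD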;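 also: 0% = 20 µM Hyamine control and 100% = vehicle cell control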). Particulars: 60 h, at 10 µM, stronger effect = lower value.
Assay [14] can be described thus: inhibitors of the yeast RAM network, pilot screen, dse1pr::URA3 reporter, 5-FOA selection (AID 869;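 active = inhibition over a set limit, the all-compound mean plus 3 SD, in both replicate runs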;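 also: 0% = DMSO wells with no growth and 100% = 10 µM 1-NA-PP1 with full growth; RAM network block rescues cells from 5-FOA so hits raise OD615 growth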). As to conditions: S. cerevisiae dse1pr::URA3 5-FOA growth, OD615, 2 d; at 10 µM; stronger effect = higher value; strain carries analog-sensitive mutant Cbk1 kinase.
Assay [15] can be described thus: RAM signaling pathway blockade in yeast – S. cerevisiae, Pdr1DBD-CYC8 efflux-inhibited sensitized strain, primary screen (AID 1298;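 active = RAM network inhibition above 8.4% in each of two replicates, 3 SD over the compound average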;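 also: 0% = DMSO untreated cells without growth and 100% = 10 µM 1-NA-PP1 full growth; higher means more yeast growth rescued from 5-FOA killing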). Particulars: S. cerevisiae cbk1-as DSE1-URA3 strain, 5-FOA growth OD615, 2 d; at 50 µM; stronger effect = higher value.
[16] abbreviates: H69AR cells + 2 uM doxorubicin, measured here: viability with 2 uM doxorubicin, stronger effect = lower value.
Where [17] appears, read: H69AR cells, compound alone cytotoxicity.

Receptor tyrosine-protein kinase erbB-2 (Homo sapiens), sequence (P04626 whole entry, looked up): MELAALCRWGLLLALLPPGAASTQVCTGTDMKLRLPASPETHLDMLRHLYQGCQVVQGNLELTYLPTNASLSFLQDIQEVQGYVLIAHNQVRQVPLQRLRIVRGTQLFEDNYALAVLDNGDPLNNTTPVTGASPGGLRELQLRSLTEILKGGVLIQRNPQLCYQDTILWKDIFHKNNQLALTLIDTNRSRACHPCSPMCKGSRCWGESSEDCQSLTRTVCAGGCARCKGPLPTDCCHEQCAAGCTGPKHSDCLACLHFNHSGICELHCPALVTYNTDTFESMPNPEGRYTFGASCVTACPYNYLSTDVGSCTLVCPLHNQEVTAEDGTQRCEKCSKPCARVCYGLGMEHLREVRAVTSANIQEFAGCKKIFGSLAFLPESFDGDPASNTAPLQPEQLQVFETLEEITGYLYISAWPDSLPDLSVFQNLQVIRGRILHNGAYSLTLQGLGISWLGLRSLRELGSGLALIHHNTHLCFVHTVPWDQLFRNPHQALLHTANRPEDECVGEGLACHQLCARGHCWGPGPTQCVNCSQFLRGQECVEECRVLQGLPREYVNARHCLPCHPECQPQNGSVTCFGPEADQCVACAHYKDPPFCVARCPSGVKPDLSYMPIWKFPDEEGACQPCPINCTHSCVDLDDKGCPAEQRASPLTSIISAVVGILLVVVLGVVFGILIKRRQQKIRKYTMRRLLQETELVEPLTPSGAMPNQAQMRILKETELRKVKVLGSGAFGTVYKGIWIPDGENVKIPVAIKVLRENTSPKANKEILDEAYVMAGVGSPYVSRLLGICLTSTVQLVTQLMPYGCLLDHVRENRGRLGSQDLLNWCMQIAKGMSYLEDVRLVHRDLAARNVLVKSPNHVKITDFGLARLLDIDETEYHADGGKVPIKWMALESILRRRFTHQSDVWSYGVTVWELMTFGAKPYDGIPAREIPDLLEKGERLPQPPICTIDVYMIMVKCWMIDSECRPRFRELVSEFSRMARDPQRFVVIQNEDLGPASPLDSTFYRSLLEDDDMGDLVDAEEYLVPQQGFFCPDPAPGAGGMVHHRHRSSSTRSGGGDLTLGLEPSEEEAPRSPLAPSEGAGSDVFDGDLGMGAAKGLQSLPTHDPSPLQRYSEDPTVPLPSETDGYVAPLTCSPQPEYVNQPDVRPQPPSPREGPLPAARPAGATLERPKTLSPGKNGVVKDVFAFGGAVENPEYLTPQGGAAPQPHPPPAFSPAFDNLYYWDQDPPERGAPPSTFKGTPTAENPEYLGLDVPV

Turning to `COc1ccccc1NC(=O)N(C1CCCC1)C1CCN(C(C)=O)CC1`, the viability was 77.5% in [1]; 77.5% (inactive) in assay [3]; 112% (inactive) in [4]; 88.3% (inactive) in assay [5]; 87.6% in assay [6] (setting [16]); 88.3% in [6] (setting [17]). In addition, the viability in assay [12] is 92.4% (inactive); in assay [13], 94.7% (inactive). Also, in assay [2], the Her2 level is 89.5% (inactive). In addition, the differential viability (reversal) in assay [6] (H69AR cells + 2 uM doxorubicin) is 0.61% (inactive). Moreover, the values for the inhibition in [7], in assay [8] and in assay [14] were 0.77% (inactive), -8.83% (inactive) and 0.72% (inactive), respectively. The growth inhibition in assay [9] was -2.26% (inactive); in assay [10], -27.4% (inactive). Also, the viability increase in [11] is -2.01% (inactive). For the same compound, the RAM network inhibition in assay [15] was 5% (inactive).
For the compound `O=C(CSc1nnc2ccccn12)c1ccccc1`, the viability in assay [1] was 99%; in assay [3] it was 99% (inactive); in assay [4], 88.8% (inactive); in assay [5] it was 94.5% (inactive); in [6] (setting [16]), 80.3%; in assay [6] (setting [17]) it was 94.5%. In addition, the viability in assay [12] is 109% (inactive); in assay [13], 102% (inactive). Besides, the Her2 level in assay [2] is 88% (inactive). Moreover, in assay [6] (H69AR cells + 2 uM doxorubicin), the differential viability (reversal) was 14.1% (inactive). In addition, the figures for the inhibition in assay [7], in assay [8] and in assay [14] were -4.27% (inactive), -3.44% (inactive) and 1.23% (inactive), respectively. The growth inhibition is -13.8% (inactive) in [9] and -10.6% (inactive) in assay [10]. The viability increase in [11] was 0.47% (inactive). For the same compound, the RAM network inhibition in assay [15] is 2.3% (inactive).
As to `CN1CCN(CC(=O)N2c3ccccc3C(C)(c3ccccc3)CC2(C)C)CC1` (configuration not stated), the viability in assay [1] is 87%; in [3], 87% (inactive); in assay [4], 78.8% (inactive); in [5], 65.8% (inactive); in assay [6] (setting [16]), 97.1%; in assay [6] (setting [17]), 65.8%. In addition, the viability is 49.1% (inactive) in [12] and 50.7% (inactive) in [13]. Besides, the Her2 level in assay [2] was 103% (inactive). Further, the differential viability (reversal) in assay [6] (H69AR cells + 2 uM doxorubicin) is -31.3% (inactive). The inhibition in assay [7] is -0.38% (inactive); in assay [8], 2% (inactive); in assay [14] it was 0.685% (inactive). The growth inhibition in assay [9] was -9.57% (inactive); in assay [10] it was -2.67% (inactive). In [11], the viability increase was -6.54% (inactive). For the same compound, the RAM network inhibition in [15] was 1.99% (inactive).
With `CCOc1ccc(S(=O)(=O)N2CCN(c3ccc(C)cc3C)CC2)cc1`, the viability was 98.5% in assay [1]; 98.5% (inactive) in assay [3]; 90.1% (inactive) in [4]; 90.1% (inactive) in assay [5]; 105% in assay [6] (setting [16]); 90.1% in assay [6] (setting [17]). For the same compound, the viability in assay [12] is 65.6% (inactive); in assay [13], 83.5% (inactive). The Her2 level in assay [2] was 114% (inactive). The differential viability (reversal) in assay [6] (H69AR cells + 2 uM doxorubicin) was -14.9% (inactive). Further, the inhibition in assay [7] was -5.07% (inactive); in assay [8], -4.67% (inactive); in assay [14], 2.64% (inactive). Moreover, the growth inhibition in [9] was 7.69% (inactive); in [10], 5.65% (inactive). For the same compound, the viability increase in [11] was -0.07% (inactive). For the same compound, the RAM network inhibition in assay [15] is 6.67% (inactive).
On to `CCOC(=O)Nc1ccc2c(c1)N(C(=O)OCCN(C)C)c1ccccc1CC2`, for which the viability in assay [1] is 94.5%; in [3] it was 94.5% (inactive); in assay [4] it was 77.5% (inactive); in assay [5], 90.2% (inactive); in assay [6] (setting [16]), 77.7%; in assay [6] (setting [17]), 90.2%. Besides, the viability was 73.5% (inactive) in assay [12] and 78.8% (inactive) in assay [13]. Further, the Her2 level in assay [2] is 100% (inactive). The differential viability (reversal) in assay [6] (H69AR cells + 2 uM doxorubicin) is 12.4% (inactive). Moreover, the values for the inhibition in assay [7], in assay [8] and in assay [14] were -7.07% (inactive), -9.02% (inactive) and 1.89% (inactive), respectively. In addition, the growth inhibition in [9] is -10.3% (inactive); in assay [10] it was -0.265% (inactive). Besides, the viability increase in assay [11] is -4.23% (inactive). For the same compound, the RAM network inhibition in assay [15] is 2.2% (inactive).
As for `CCN1CCN(c2nc3c(c(=O)[nH]c(=O)n3C)n2CCSc2nc3ccccc3s2)CC1`, the viability in assay [1] is 95.5%; in assay [3] it was 95.5% (inactive); in assay [4], 115% (inactive); in [5] it was 88.6% (inactive); in assay [6] (setting [16]) it was 97.1%; in assay [6] (setting [17]), 88.6%. The results for the viability in assay [12] and in assay [13] were 96.9% (inactive) and 91.4% (inactive), respectively. Further, the Her2 level in [2] is 95% (inactive). Besides, the differential viability (reversal) in assay [6] (H69AR cells + 2 uM doxorubicin) is -8.44% (inactive). Further, the values for the inhibition in assay [7], in assay [8] and in assay [14] were -1.73% (inactive), 4% (inactive) and 0.9% (inactive), respectively. The growth inhibition in assay [9] was 1.81% (inactive); in [10], -6% (inactive). Moreover, the viability increase in assay [11] is -1.2% (inactive). Further, the RAM network inhibition in [15] is -0.84% (inactive).
